Most compounds without a hit are left out; they make up all but 12% or so of the library.
Marburg entry inh: qHTS for inhibitors of binding or entry into cells for Marburg Virus; Marburg virus pseudotyped entry inhibition, cell reporter; Potency, µM (top dose mostly 37.8 µM), for the others: at the highest dose activity change, negative = inhibition, most hits filed as inhibitors; 300,000 tested, 1.8% active; calls by dose curve; tested in HEK293 cells; also: potency is read from the fitted curve at half-maximal effect; % is scaled to controls: 0 for no effect and ±100 for the full control effect
Shiga toxin inh: A qHTS for Small Molecule Inhibitors of Shiga Toxin | Vero cells, Shiga toxin protein synthesis inhibition reporter | inhibition, % at 38.7 µM | 290,000 tested, 9.2% active; in the data active = inhibition mostly above about 28%, no sharp cut-off; inactive = mostly below about 43%; also: 0% is about no effect
CHX counter: Cycloheximide Counterscreen for Small Molecule Inhibitors of Shiga Toxin. 300,000 tested, 12% active. cell reporter, cycloheximide protein synthesis inhibition counterscreen. max response, %; in the data active = max response mostly above about 13%, no sharp cut-off; inactive = mostly below about 14%; also: read at 38.3 µM for the half of the compounds with a filed dose; 0% is about no effect
Lassa entry inh: qHTS for Inhibitors of binding or entry into cells for Lassa Virus. Lassa virus pseudotype entry inhibition, cell reporter. Potency, µM (titrated, usually from 37.9 µM), without a hit: at the top dose activity change, negative = inhibition, actives largely listed as inhibitors. 300,000 tested, 1.2% active. AID 540256, 2011; calls by dose curve; tested in HEK293 cells; also: potency is read from the fitted curve at half-maximal effect; % is scaled to controls: 0 for no effect and ±100 for the full control effect; nearly all actives have a fitted effect of over 50% in size
* = called active by the depositor; ? = inconclusive; . = not tested or not shown; ! = repeats disagree; [ ] = another dose, or the depositor's remark.

SMILES	Marburg entry inh	Shiga toxin inh	CHX counter	Lassa entry inh
COc1ccc(-c2csc(NC(=O)Cc3ccccc3)n2)cc1OC	.	16	21	.
OC1CCCN(C(=S)Nc2ccc(SC(F)F)cc2)C1 (configuration not stated)	3%	34*	27*	?
CCc1nnc2n1N(C(C)=O)C(c1ccc(C(C)(C)C)cc1)=C(C(C)=O)S2	.	.	.	11µM*
CC1CCN(c2c([N+](=O)[O-])nn(-c3ccc4c(c3)OCCO4)[n+]2[O-])CC1	28%	162*	61*	-1%
O=C(Nc1ccc(Nc2ccccc2)cc1)C(Cl)(Cl)Cl	3%	49*	27*	16%
Cc1cc(C(=O)CSc2nc3ccc(Cl)cc3[nH]2)c(C)n1CC1CCCO1 (configuration not stated)	13µM*	44	13	?
CCC1(C)Cc2nc3sc(C(=O)O)c(N)c3cc2CO1 (configuration not stated)	28%	-16	5	11%
CCn1ccc(C(=O)NC2CCCC2)n1	7%[46.1 µM]	14	2	-10%[46.1 µM]
Cc1ccc(NC(=O)CCC(=O)NNC(=O)Cc2ccccc2)cc1C	27%	-1	-3	4%
Clc1ccc(OCCCCSc2ncccn2)cc1	1%	20	12	-2%
COc1ccccc1Cc1nc(-c2ccc(Br)o2)no1	0%	78	34*	.
Cc1ccnc(NC(=S)NC(=O)c2cncc(Br)c2)c1	?	6	25*	-3%
Cc1cc(SCC(=O)c2ccccc2)nc(C)n1	12%	117*	32*	11%
CC(=O)COc1ccc(-c2csnn2)cc1	?	42*	12	-4%[46.1 µM]
Cc1ccc(NC(=O)Nc2ccccc2C(N)=O)cc1	.	63*	29*	.
CCOC(=O)c1ccc(NC(=O)C2CCN(S(=O)(=O)c3ccc(C)cc3)CC2)cc1	35%[46.1 µM]	.	.	6%[46.1 µM]
O=[N+]([O-])c1cc(S(=O)(=O)NCCN2CCOCC2)ccc1Sc1nnnn1-c1ccccc1	16µM*	10	16*	-2%
Clc1ccc(OCc2nc(-c3ccncc3)no2)c(Cl)c1	?	122*	64*	?
Cc1nn2c(-c3cccnc3)ccnc2c1-c1ccccc1	?	41*	25*	17%
CCOC(=O)c1cc(-c2ccccc2)n(CC(=O)Nc2ccc(CC)cc2)c1C	.	.	.	0%[46.1 µM]
COc1ccc2nc(SCC(=O)c3ccco3)[nH]c2c1	?	63*	48*	13%
COCCCN1C(=O)N(c2ccc(F)cc2)C(=O)C1CC(=O)Nc1ccc(OC)cc1 (configuration not stated)	.	1	-1	.
Cc1ccc2cc(/C=N/NC(=O)[C@H](C)NC(=O)OC(C)(C)C)c(Cl)nc2c1	?	10	5	6%
COc1ccc(Nc2nc(N3CCOCC3)nc(N3CCOCC3)n2)cc1Cl	?	1	-3	-20%
Cc1ccc(NC(=O)CCn2c(=O)c3cccn3c3ccccc32)cc1C	.	26*	11	?
SMILES	Marburg entry inh	Shiga toxin inh	CHX counter	Lassa entry inh
Cc1ccc(OCC(=O)O/N=C(\N)c2ccccn2)cc1	0%[46.1 µM]	80*	50*	-14%
CCOC(=O)N1CCN(C(=O)CNC(=O)c2ccc(Br)cc2)CC1	11%	-23	9	-5%
N/C(=N\OC(=O)c1cccc(Br)c1)c1ccc([N+](=O)[O-])cc1	.	11	-3	.
Cc1csc(NC(=O)CS(=O)(=O)c2ccccc2)n1	?	48*	28*	12%[46.1 µM]
COCCCNC(=O)c1ccc2c3c(onc13)-c1ccccc1C2=O	?	69*	35*	?
COC(=O)C(C)n1cnc2c(nnn2-c2cccc(OC)c2)c1=O (configuration not stated)	?	41*	20*	-4%[46.1 µM]
CCOc1ccc(NC(=O)c2ccc(S(=O)(=O)N(C)C)cc2)cc1	.	-4	12	.
CN(C)C(=O)c1noc2cc([N+](=O)[O-])ccc12	-3%	-3	-3	-4%
Clc1ccccc1/C=N/N1CCN(Cc2ccccc2)CC1	.	.	4	.
Cc1ccc(COC(=O)c2[nH]c3c(c2C)C(=O)CC(c2ccc(Cl)cc2)C3)cc1 (configuration not stated)	10%[46.1 µM]	.	.	16%[46.1 µM]
O=C(CC1N=C2c3ccccc3N=C(SCc3ccc(F)cc3)N2C1=O)NCc1ccco1 (configuration not stated)	9%	30*	33*	7%
COc1ccc(/C=C/C(=O)NC2CCCCC2C)cc1 (configuration not stated)	?	.	12	19%[46.1 µM]
Nc1n[nH]c(C2CC2)c1N=Nc1ccc(Cl)cc1	.	35	8	.
Cc1cc(C(=O)CS(=O)(=O)c2ccccc2)cc(C)c1O	27%[46.1 µM]	44*	19*	15%[46.1 µM]
Cc1[nH]c2ccccc2c1C1=NNC(=Nc2ccc(F)cc2)SC1	.	-4	-4	.
CC1(NC(=O)Cn2cc(C(F)(F)F)ccc2=O)CCS(=O)(=O)C1 (configuration not stated)	?	.	.	15%
O=C(CSc1ccc(Cl)cc1)Nc1ccc(NC(=O)c2ccco2)cc1	7%	17	8	-6%
COc1ccc(NC=O)c(C(=O)CCNC(C)=O)c1	.	-13	-2	.
CCN1C(=O)/C(=C/c2ccc(C)s2)NC1=S	19%[46.1 µM]	8	18	6%
Cc1ccc(NC(=O)Cc2ccc(F)cc2)cc1	25%	13	21*	25%
COc1ccc(N(CC(=O)N2CCN(Cc3ccccc3)CC2)S(C)(=O)=O)cc1Cl	.	-8	-3	.
Clc1ccc(-n2cc(COCc3ccccc3)nn2)cc1	?	57*	24	?
COc1cccc(-c2nc(-c3ccc(Br)o3)no2)c1	?	108*	54*	?
Cc1c(C(=O)NCc2cccnc2)sc2nc(-c3ccccc3)cn12	.	31*	24*	.
CCOc1ccc(N2C(=O)c3[nH]nc(-c4ccc(OC)cc4)c3C2c2cccs2)cc1 (configuration not stated)	7.9µM*	.	.	?
SMILES	Marburg entry inh	Shiga toxin inh	CHX counter	Lassa entry inh
CN(C)c1ccc(C(=O)OCC(=O)c2ccc[nH]2)cc1	?	.	.	-13%[46.1 µM]
O=C(NN1C(=O)c2ccccc2NC1c1ccccn1)c1ccccc1 (configuration not stated)	?	24*	13*	-3%
Cc1ccc(-c2nnc(NC3CCCC3)s2)cc1	?	53*	54*	?
Cc1ccc(NP(=O)(Nc2ccc(C)cc2)Oc2ccccc2)cc1	?	20	24*	5%[46.1 µM]
COc1ccc(N(Cc2nnc3n2CCCCC3)C(=O)Nc2ccc(Cl)cc2)cc1Cl	.	.	.	2%[46.1 µM]
O=C(NCCSC1CCCCC1)c1ccccc1	15%[46.1 µM]	63*	30*	32%[46.1 µM]
O=C(Nc1ccccc1)N1CCSc2ccccc21	.	22	4	.
CCCc1cc(C(=O)NNC(=S)Nc2cccc(C)c2)cs1	?	40*	31*	13%
COCCn1cnnc1SCC(=O)Nc1cccc(S(=O)(=O)N(C)c2ccccc2)c1	8%[46.1 µM]	1	5	21%[46.1 µM]
Cc1ccc(OCC(=O)N/N=C/c2cccn2C)cc1	4%	8	3	-20%
Nc1c(Cl)cc(C(=O)NC2CC2)cc1Cl	11µM*	.	.	0%[46.1 µM]
CCCCC(O)(CCCC)C(=O)N/N=C(\C)c1ccc(Cl)cc1	11µM*	5	-1	-44%[46.1 µM]
